Structures are written as SMILES. Activity calls are given as the source filed them. The calls were made as follows: active = hit-call score of the fitted dose curve at least 0.9, where 1 is the maximum; inactive = score below 0.9.

The AC50 is the concentration at which the activity in the assay is half-maximal.

The nature of test [1]: ATG_CRE_CIS: Attagene CIS-FACTORIAL HepG2 Assay for human cAMP Responsive Element (CRE) binding protein 3 (AID 2282926). The settings on record: HepG2 CRE cis-reporter, Attagene multiplexed mRNA; actives raise or lower the signal. The procedure, abridged:
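Capillary electrophoresis of 6-FAM-labelled, HpaI-digested PCR products quantified reporter transcripts. These came from HepG2 transiently transfected with cis-element reporters and exposed to test chemicals for 24 hours, with DMSO defining baseline activity.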

Test [2] deals with CCAAT/enhancer-binding protein beta (Homo sapiens) (UniProt P17676). Put plainly: ATG_C_EBP_CIS: Attagene CIS-FACTORIAL HepG2 Assay for human CCAAT/Enhancer Binding Protein (C/EBP) beta (AID 2282927). The settings on record: HepG2 Attagene cis-factorial transcription factor reporter; actives raise or lower the signal. Put shortly:
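Endogenous transcription factor activity in human liver HepG2 cells is inferred from induction of a CEBPB-linked reporter mRNA. Exposure lasts 24 h; activity is fitted in both directions relative to DMSO.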

Test [3] in a line: ATG_CMV_CIS: Attagene CIS-FACTORIAL HepG2 Assay for human CMV (Internal Marker) (AID 2282928).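 Also: endpoint acts as a background internal control marker rather than a target.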 The settings on record: HepG2 CMV promoter reporter, transcription factor profiling; actives raise or lower the signal. Put shortly: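 24 h chemical treatment, HepG2 with transient multi-reporter transfection; RNA → oligo(dT) RT → PCR → 6-FAM extension → HpaI digest → CE fluorescence. Bidirectional fit, DMSO negative control.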

Test [4] can be described thus: ATG_DR4_LXR_CIS: Attagene CIS-FACTORIAL HepG2 Assay for human Liver X Receptor (LXR), DR4 submotif (AID 2282929). The settings on record: HepG2 Attagene DR4 cis-reporter, mRNA transcription; actives raise or lower the signal. The procedure, abridged: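 Total RNA from 24 h-treated, MRTU-transfected HepG2 cells underwent reverse transcription, PCR, fluorescent primer extension and restriction digestion before capillary electrophoresis. Both increases and decreases in reporter signal were fitted against DMSO.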

Test [5] in a line: ATG_AP_1_CIS: Attagene CIS-FACTORIAL HepG2 Assay for human Activator Protein 1 (AP-1) (AID 2282931). Particulars: HepG2 Attagene cis-factorial AP-1 reporter mRNA; actives raise or lower the signal. Put shortly:
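HepG2, transient cis-reporter transfection; 24 h; readout RT-PCR/CE fluorescence; DMSO baseline, gain and loss fitted.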

A short description of test [6]: ATG_AP_2_CIS: Attagene CIS-FACTORIAL HepG2 Assay for human Activator Protein 2 (AP-2) (AID 2282932). Particulars: HepG2 AP-2 cis-reporter, Attagene transcription factor profiling; actives raise or lower the signal. Put shortly:
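Transiently transfected HepG2 cells are exposed to chemical for 24 h. Reporter transcripts are then measured as fluorescence following RT-PCR and capillary separation, and gain- or loss-of-signal is fitted relative to DMSO.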

A short description of test [7]: ATG_BRE_CIS: Attagene CIS-FACTORIAL HepG2 Assay for human Bone Morphogenetic Protein (BMP) Response Element (BRE) (AID 2282933). Particulars: HepG2 BMP response element reporter, Attagene transcription factor profiling; actives raise or lower the signal. The procedure, abridged: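 HepG2 cells transiently transfected with CIS reporter units (endogenous TF activity, BMP response element), dosed 24 h. Reporter mRNA quantified by RT-PCR, fluorescent labelling and capillary electrophoresis; bidirectional fit vs DMSO baseline.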

The target of test [8] is Retinoic acid receptor alpha (Homo sapiens) (UniProt P10276). Nature of the test: ATG_DR5_RAR_CIS: Attagene CIS-FACTORIAL HepG2 Assay for human Retinoic Acid Receptor Alpha (RARE), DR5 submotif (AID 2282934). Particulars: HepG2 Attagene cis-factorial RARE DR5 reporter, mRNA; actives raise or lower the signal. Put shortly: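 Transient MRTU transfection of HepG2; 24 h compound treatment; TriZol RNA, oligo(dT) RT, PCR, FAM labelling, capillary electrophoresis. Bidirectional fit vs DMSO. Endogenous TF activity at DR5 RARE.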

Test [9] addresses Transcription factor E2F1 (Homo sapiens) (UniProt Q01094). Nature of the test: ATG_E2F_CIS: Attagene CIS-FACTORIAL HepG2 Assay for human E2F Transcription Factor 1 (AID 2282935). Particulars: HepG2 Attagene cis-reporter, E2F reporter RNA transcripts; actives raise or lower the signal. The procedure, abridged:
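Fluorescent RT-PCR products, digested with HpaI for 2 h at 37 C, are separated by capillary electrophoresis. Source RNA comes from transfected HepG2 cultures treated for 24 h.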

The target in test [10] is Aryl hydrocarbon receptor (Homo sapiens) (UniProt P35869). Put plainly: ATG_Ahr_CIS: Attagene CIS-FACTORIAL HepG2 Assay for human Aryl Hydrocarbon Receptor (Ahr) (AID 2282930). The settings on record: HepG2 AhR cis-factorial reporter transcription; actives raise or lower the signal. Put shortly:
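Transient MRTU transfection of HepG2 → 24 h compound exposure → total RNA, oligo(dT) RT → PCR, 6-FAM extension, HpaI cut → CE fluorescence. DMSO = baseline; bidirectional curve fit.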

Chain of Aryl hydrocarbon receptor (Homo sapiens) (P35869 whole entry, looked up): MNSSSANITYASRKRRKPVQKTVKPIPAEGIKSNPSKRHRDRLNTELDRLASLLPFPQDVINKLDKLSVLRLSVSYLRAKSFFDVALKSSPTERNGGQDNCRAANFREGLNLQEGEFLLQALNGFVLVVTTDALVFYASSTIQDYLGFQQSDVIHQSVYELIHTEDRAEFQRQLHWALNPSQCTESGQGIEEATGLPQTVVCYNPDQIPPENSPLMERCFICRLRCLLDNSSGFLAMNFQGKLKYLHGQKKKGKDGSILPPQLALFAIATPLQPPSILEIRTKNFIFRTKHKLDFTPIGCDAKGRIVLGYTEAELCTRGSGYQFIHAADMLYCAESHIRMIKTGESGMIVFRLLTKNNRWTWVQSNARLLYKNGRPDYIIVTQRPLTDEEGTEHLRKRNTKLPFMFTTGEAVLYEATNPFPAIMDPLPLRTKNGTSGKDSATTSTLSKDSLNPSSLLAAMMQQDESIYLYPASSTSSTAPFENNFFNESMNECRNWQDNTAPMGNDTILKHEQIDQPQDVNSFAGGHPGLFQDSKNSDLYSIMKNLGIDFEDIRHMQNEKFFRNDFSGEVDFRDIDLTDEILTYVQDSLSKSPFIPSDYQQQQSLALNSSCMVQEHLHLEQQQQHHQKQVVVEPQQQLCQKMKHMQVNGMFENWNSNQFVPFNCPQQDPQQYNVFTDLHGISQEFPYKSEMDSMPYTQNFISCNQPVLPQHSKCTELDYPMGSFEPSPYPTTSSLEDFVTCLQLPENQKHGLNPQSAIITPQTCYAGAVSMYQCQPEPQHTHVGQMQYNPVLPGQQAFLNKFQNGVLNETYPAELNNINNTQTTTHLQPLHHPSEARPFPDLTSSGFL
Chain of CCAAT/enhancer-binding protein beta (Homo sapiens) (P17676 whole entry, looked up): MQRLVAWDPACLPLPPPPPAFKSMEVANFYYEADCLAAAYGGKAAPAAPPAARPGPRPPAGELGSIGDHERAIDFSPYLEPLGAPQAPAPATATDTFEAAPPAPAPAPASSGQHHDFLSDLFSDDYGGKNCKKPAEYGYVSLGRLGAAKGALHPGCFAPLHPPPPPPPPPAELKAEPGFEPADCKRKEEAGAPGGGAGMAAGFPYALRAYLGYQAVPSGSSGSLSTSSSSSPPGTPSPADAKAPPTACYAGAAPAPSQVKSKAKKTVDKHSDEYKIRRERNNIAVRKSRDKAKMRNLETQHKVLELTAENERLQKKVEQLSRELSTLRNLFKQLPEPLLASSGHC
Chain of Retinoic acid receptor alpha (Homo sapiens) (P10276 whole entry, looked up): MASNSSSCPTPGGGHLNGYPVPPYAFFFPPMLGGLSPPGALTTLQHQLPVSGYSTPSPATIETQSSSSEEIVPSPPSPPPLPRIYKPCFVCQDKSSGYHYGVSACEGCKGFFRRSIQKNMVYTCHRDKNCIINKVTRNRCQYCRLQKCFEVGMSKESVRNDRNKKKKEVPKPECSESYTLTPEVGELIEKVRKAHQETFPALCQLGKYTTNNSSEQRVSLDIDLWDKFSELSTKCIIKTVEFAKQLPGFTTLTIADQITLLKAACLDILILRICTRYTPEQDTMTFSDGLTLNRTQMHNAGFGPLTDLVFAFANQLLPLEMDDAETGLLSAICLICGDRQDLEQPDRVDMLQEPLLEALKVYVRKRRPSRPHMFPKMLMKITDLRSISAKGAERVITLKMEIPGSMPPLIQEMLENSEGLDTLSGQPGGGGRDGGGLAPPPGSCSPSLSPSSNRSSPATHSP
Chain of Transcription factor E2F1 (Homo sapiens) (Q01094 whole entry, looked up): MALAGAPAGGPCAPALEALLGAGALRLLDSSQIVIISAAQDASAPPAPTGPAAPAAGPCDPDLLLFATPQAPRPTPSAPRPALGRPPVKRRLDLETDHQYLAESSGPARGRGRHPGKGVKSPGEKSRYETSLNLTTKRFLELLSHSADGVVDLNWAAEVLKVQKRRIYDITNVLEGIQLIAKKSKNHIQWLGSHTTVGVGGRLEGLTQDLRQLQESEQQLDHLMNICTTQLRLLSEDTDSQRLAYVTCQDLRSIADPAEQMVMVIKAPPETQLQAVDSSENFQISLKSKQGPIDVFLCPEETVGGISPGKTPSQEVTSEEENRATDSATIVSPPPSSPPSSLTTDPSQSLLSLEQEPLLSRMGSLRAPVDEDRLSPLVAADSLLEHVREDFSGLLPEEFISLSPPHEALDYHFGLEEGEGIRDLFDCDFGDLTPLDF

Regarding `CC(C)c1cccc(C(C)C)c1`, the molecule was classed as inactive in [1], in [2], in [3], in test [4], in test [5] and in test [6]. The molecule was classed as inactive in test [7], in [8] and in [9].

With `COc1ccc(OC(F)(F)F)cc1CN[C@H]1CCCN[C@H]1c1ccccc1`, the molecule was called inactive in test [1], in test [2], in test [3], in test [4], in test [5] and in test [6]. The call in [7] and in [9] was inactive.

For `CCCCC(CC)COC(=O)CCCCCCCC(=O)OCC(CC)CCCC` (stereo not drawn), the outcome in test [1], in test [2], in [3], in [4], in test [5] and in [6] was inactive. In addition, the result in test [7] and in test [9] was inactive.

Consider `O=C1c2c(O)cccc2Cc2cccc(O)c21`, for which the call in test [1], in test [2], in [3], in test [4], in test [6] and in [7] was inactive. Besides, the molecule was called inactive in [9]. In addition, the AC50 in test [10] is 61.7 µM (active).

`CC(N)=O`: the outcome in test [1], in test [2], in [3], in test [4], in [5] and in test [6] was inactive. For the same molecule, the result in test [7], in test [8] and in test [9] was inactive.

As to `CC(=O)[C@@]1(O)CC[C@H]2[C@@H]3CCC4=CC(=O)CC[C@]4(C)[C@H]3CC[C@@]21C`, the molecule was called inactive in [1], in [2], in test [3], in test [4], in test [5] and in [6]. For the same molecule, the molecule was called inactive in test [7], in test [8] and in test [9].

For the molecule `Cc1cc(Cc2ccc(N)c(C)c2)ccc1N`, the call in test [1], in test [2], in test [3], in test [4], in [5] and in test [6] was inactive. Also, the molecule was classed as inactive in test [7], in [8] and in [9].

With `N[C@@H](Cc1c[nH]c2ccccc12)C(=O)O`, the result in test [1], in [2], in test [3], in test [4], in test [5] and in test [6] was inactive. In addition, the molecule was classed as inactive in test [7], in test [8] and in test [9].

Regarding `O=C1O[C@H]([C@H](O)CO)C(O)=C1O`, the molecule was called inactive in test [1], in test [2], in [3], in test [4], in test [10] and in test [6]. For the same molecule, the molecule was called inactive in test [7] and in [9].

Take `CC(C)OC(=O)C(C)(C)Oc1ccc(C(=O)c2ccc(Cl)cc2)cc1`: the call in [1], in test [2], in [6], in [8] and in test [9] was inactive. Also, the AC50 was 67.9 µM (active) in test [3], 61 µM (active) in [4], 74.4 µM (active) in [5] and 45.7 µM (active) in test [7].

Take `CC(=O)OC1CC(C)OC(C)O1` (stereo not drawn): the call in test [1], in test [2], in test [3], in [4], in test [5] and in [6] was inactive. Also, the call in [7], in [8] and in test [9] was inactive.

As for `CS(=O)(=O)c1ccc([C@@H](C[C@H]2CCC(=O)C2)C(=O)Nc2cnccn2)cc1Cl`, the molecule was called inactive in [1], in [2], in test [3], in test [4], in test [5] and in test [6]. The molecule was called inactive in [7] and in test [9].

Take `Cc1cn([C@H]2C=C[C@@H](CO)O2)c(=O)[nH]c1=O`: the result in test [1], in test [2], in test [3], in test [4], in test [10] and in test [6] was inactive. Further, the call in [7] and in test [9] was inactive.

As to `CC(C)c1cccc(C(C)C)c1NC(=O)NS(=O)(=O)c1cc(C(C)(C)O)co1`, the outcome in test [1], in test [2], in [3], in [4], in test [5] and in [6] was inactive. Moreover, the result in test [7], in [8] and in test [9] was inactive.

On to `CC(C)NCC(O)c1ccc(O)c(O)c1` (stereo not drawn), for which the result in test [1], in test [2], in test [3], in test [4], in [5] and in [6] was inactive. Besides, the molecule was called inactive in [7] and in test [9].

Take `CCCCc1nc2cccnc2n1Cc1ccc(-c2ccccc2-c2nnn[nH]2)cc1`: the result in [1], in test [2], in test [3], in test [4], in test [5] and in [6] was inactive. For the same molecule, the call in test [7] and in test [9] was inactive.

Take `CCCCC(CC)CO` (stereo not drawn): the molecule was called inactive in test [1], in test [2], in [3], in [4], in test [5] and in test [6]. The outcome in test [7] and in test [9] was inactive.

As to `Oc1ccc(O)cc1`, the result in test [1], in test [2], in [3], in test [4], in test [8] and in test [9] was inactive. The figures for the AC50 in [5], in [6] and in test [7] were 48.3 µM (active), 28.8 µM (active) and 200 µM (active), respectively.

As to `CCc1cc(C2=C(C(=O)O)N(c3ccccc3C(F)(F)F)S(=O)(=O)c3ccccc32)cc2c1OCO2`, the outcome in test [1], in test [2], in test [3], in [4], in [6] and in [7] was inactive. Also, the call in test [9] was inactive. For the same molecule, the AC50 in test [5] was 38.6 µM (active).

Take `CC(C)(C)c1ccccc1`: the result in test [1], in test [2], in [3], in test [4], in [5] and in test [6] was inactive. The outcome in test [7], in [8] and in test [9] was inactive.

As to `CN(C)C(=O)NC1(c2ccccc2)CCN(CCC[C@]2(c3ccc(Cl)c(Cl)c3)CCCN(C(=O)c3ccccc3)C2)CC1`, the AC50 in test [1] is 4.22 µM (active); in [2], 5.22 µM (active); in test [4], 4.53 µM (active); in test [5], 2.75 µM (active). Besides, the outcome in test [3], in [6], in [7] and in test [9] was inactive.

Regarding `CC(C)COC(=O)CCCCC(=O)OCC(C)C`, the result in [1], in test [2], in test [3], in test [4], in test [5] and in test [6] was inactive. Moreover, the outcome in test [7], in test [8] and in test [9] was inactive.

For the molecule `CCCCCCCCCC[N+](C)(C)[O-]`, the outcome in test [1], in test [2], in test [3], in [4], in test [5] and in test [6] was inactive. The molecule was classed as inactive in [7] and in test [9].

As for `CN(C)CCCN(C)CCCN(C)C`, the molecule was called inactive in test [1], in [2], in test [3], in test [10], in test [6] and in test [7]. In test [9], the outcome was inactive. Besides, in [4], the AC50 was 24.5 µM (active).

On to `O=C1CCCCC1`, for which the call in test [1], in test [2], in test [3], in test [4], in test [5] and in [6] was inactive. Moreover, the outcome in [7] and in test [9] was inactive.

As for `c1ccc2occc2c1`, the molecule was called inactive in test [1], in test [2], in [3], in test [4], in test [5] and in [6]. The molecule was called inactive in [7] and in [9].

Consider `O=C(Oc1ccccc1)c1cccc(C(=O)Oc2ccccc2)c1`, for which the result in test [1], in [2], in test [3], in [4], in test [5] and in [6] was inactive. Moreover, the outcome in test [7], in [8] and in test [9] was inactive.

For the origin of these results see PubChem BioAssay (EPA / NIEHS).
